Reference: the supplement of paper PMC9262897, “Low-cost anti-mycobacterial drug discovery using engineered E. coli” (Nature Communications, 2022)
Where a name gives a salt, the structure may show the parent alone. ± gives the standard deviation of the averaged measurements.

system: E. coli TESEC Alr+ wild-type control; test: growth (OD600 after 10 h); higher = more growth (less inhibition); settings: compound 0.1 mM; raw OD600 reference: median of DMSO wells 0.49, cell-free background 0.052
Description: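 TESEC Mtb Alr E. coli (ΔaraC ΔtolC ΔentC Δalr ΔdadX, arabinose-inducible Mtb Alr) or the Alr+ wild-type control strain, grown in defined M9-fructose medium without D-alanine in 96-well plates with Prestwick library compounds at 0.1 mM and 1% DMSO. Low Alr induction is 0.1 µM arabinose and high induction is 10 mM arabinose.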

| Structure (SMILES) | growth |
| --- | --- |
| CC(Cc1cccc(C(F)(F)F)c1)NCCOC(=O)c1ccccc1 (stereo not given) [Benfluorex] | 0.405 ± 0.013 |
| Cc1nc2ccccn2c(=O)c1CCN1CCC(C(=O)c2ccc(F)cc2)CC1 [Pirenperone] | 0.469 ± 0.013 |
| C[C@H]1NC(=O)NC1=O [Methylhydantoin-5-(D)] | 0.607 ± 0.018 |
| COc1cc2nc(N3CCN(C(=O)c4ccco4)CC3)nc(N)c2cc1OC [Prazosin hydrochloride] | 0.498 ± 0.007 |
| CC(=O)N(O)CCCCCNC(=O)CCC(=O)N(O)CCCCCNC(=O)CCC(=O)N(O)CCCCCN [Deferoxamine mesylate] | 0.1754 ± 0.0017 |
| O=C1C(=O)c2ccccc2C(O)=C1C1CCC(c2ccc(Cl)cc2)CC1 (stereo not given) [Atovaquone] | 0.545 ± 0.044 |
| C#Cc1cccc(Nc2ncnc3cc(OCCOC)c(OCCOC)cc23)c1 [Erlotinib] | 0.436 ± 0.03 |
| COCCCOc1ccnc(C[S+]([O-])c2nc3ccccc3[nH]2)c1C (stereo not given) [Rabeprazole Sodium salt] | 0.375 ± 0.0068 |
| CN(C(=O)C(Cl)Cl)c1ccc(OC(=O)c2ccco2)cc1 [Diloxanide furoate] | 0.609 ± 0.087 |
| CC/C(=C(\c1ccccc1)c1ccc(OCCN(C)C)cc1)c1ccccc1 [Tamoxifen citrate] | 0.0552 ± 0.015 |
| CC(C)(C)NCC(O)COc1cccc2c1CCC(=O)N2 (stereo not given) [Carteolol hydrochloride] | 0.649 ± 0.043 |
| CCC(C)(CN(C)C)OC(=O)c1ccccc1 (stereo not given) [Amyleine hydrochloride] | 0.586 ± 0.017 |
| C#C[C@]1(O)CC[C@H]2[C@@H]3[C@H](C)CC4=C(CCC(=O)C4)[C@H]3CC[C@@]21C [Tibolone] | 0.393 ± 0.015 |
| CCOC(=O)C1=C(COCCN)NC(C)=C(C(=O)OC)C1c1ccccc1Cl (stereo not given) [Amlodipine] | 0.566 ± 0.028 |
| Cc1ccccc1OCC(O)CO (stereo not given) [Mephenesin] | 0.494 ± 0.1 |
| C[C@]12C=CC(=O)C=C1CC[C@@H]1[C@@H]2[C@@H](O)C[C@@]2(C)[C@H]1CC[C@]2(O)C(=O)CO [Prednisolone] | 0.514 ± 0.065 |
| CC(C(=O)O)c1ccc2c(c1)Cc1cccnc1O2 (stereo not given) [Pranoprofen] | 0.4398 ± 0.0017 |
| NS(=O)(=O)c1cc2c(cc1C(F)(F)F)NCNS2(=O)=O [Hydroflumethiazide] | 0.455 ± 0.035 |
| CN1CCCN=C1/C=C/c1cccc(O)c1 [Oxantel pamoate] | 0.496 ± 0.038 |
| CN1CCN(c2c(F)cc3c(=O)c(C(=O)O)cn4c3c2SCC4)CC1 [Rufloxacin] | 0.0549 ± 0.00072 |

| Structure (SMILES) | growth |
| --- | --- |
| CCc1cc(Cl)c(OC)c(C(=O)NC[C@@H]2CCCN2CC)c1O [S(-)Eticlopride hydrochloride] | 0.567 ± 0.012 |
| COc1ccc(CN(CCN(C)C)c2ccccn2)cc1 [Pyrilamine maleate] | 0.528 ± 0.077 |
| NNC(=O)c1ccncc1 [Isoniazid] | 0.458 ± 0.054 |
| CC(=O)OC[C@H]1O[C@@H]([S-])[C@H](OC(C)=O)[C@@H](OC(C)=O)[C@@H]1OC(C)=O.CCP(CC)CC.[Au+] [Auranofin] | 0.059 ± 0.00026 |
| Nc1ncn(C2OC(CO)C(O)C2O)c(=O)n1 (stereo not given) [Azacytidine-5] | 0.4795 ± 0.0037 |
| CN(C)CC/C=C1\c2ccccc2CSc2ccccc21 [Dosulepin hydrochloride] | 0.425 ± 0.028 |
| CN1CCCCC1CCN1c2ccccc2Sc2ccc([S+](C)[O-])cc21 (stereo not given) [Mesoridazine besylate] | 0.568 ± 0.023 |
| CC1COc2c(N3CCN(C)CC3)c(F)cc3c(=O)c(C(=O)O)cn1c23 (stereo not given) [Ofloxacin] | 0.0509 ± 0.00059 |
| CN1CCCC(n2nc(Cc3ccc(Cl)cc3)c3ccccc3c2=O)CC1 (stereo not given) [Azelastine HCl] | 0.472 ± 0.021 |
| CCCCC(CC)CN1CN(CC(CC)CCCC)CC(C)(N)C1 (stereo not given) [Hexetidine] | 0.0454 ± 0.00058 |
| CN(C)CCOC(=O)COc1ccc(Cl)cc1 [Meclofenoxate hydrochloride] | 0.511 ± 0.083 |
| C[C@]12CCC(=O)C=C1CC[C@@H]1[C@@H]2[C@@H](O)C[C@@]2(C)[C@H]1CC[C@]2(O)C(=O)CO [Hydrocortisone base] | 0.578 ± 0.1 |
| O=C(O)c1cn(-c2ccc(F)cc2)c2cc(N3CCNCC3)c(F)cc2c1=O [Sarafloxacin] | 0.0534 ± 0.00044 |
| CCN(CC)CCNC(=O)c1ccc(N)cc1 [Procainamide hydrochloride] | 0.634 ± 0.046 |
| CN(CCCN1c2ccccc2CCc2ccccc21)CC(=O)c1ccc(Cl)cc1 [Lofepramine] | 0.343 ± 0.013 |
| COc1cccc2c1C(=O)c1c(O)c3c(c(O)c1C2=O)C[C@@](O)(C(=O)CO)C[C@@H]3O[C@H]1C[C@H](N)[C@@H](O)[C@H](C)O1 [Epirubicin hydrochloride] | 0.0592 ± 0.0032 |
| Oc1c(Cl)cc(Cl)c2cccnc12 [Chloroxine] | 0.0623 ± 0.0012 |
| COc1c(O[C@@H]2O[C@H](CO)[C@@H](O)[C@H](O)[C@H]2O)cc2c(c1OC)-c1ccc(SC)c(=O)cc1[C@@H](NC(C)=O)CC2 [Thiocolchicoside] | 0.51 ± 0.076 |
| Cc1cc(C)nc(NS(=O)(=O)c2ccc(N)cc2)n1 [Sulfamethazine sodium salt] | 0.482 ± 0.088 |
| CCC(C)n1ncn(-c2ccc(N3CCN(c4ccc(OCC5COC(Cn6cncn6)(c6ccc(Cl)cc6Cl)O5)cc4)CC3)cc2)c1=O (stereo not given) [Itraconazole] | 0.44 ± 0.018 |
